One assay deals with TAB165. In words: qHTS profiling for inhibitors of Plasmodium falciparum proliferation (AID 504749). The note with it: P. falciparum in erythrocytes, SYBR Green DNA, 72 h; series mostly up to 28.7 µM. The method in brief: (§1)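 P. falciparum-infected erythrocytes (0.3% parasitemia, 2.5% hematocrit final) were exposed to compounds for 72 h at 37 C in 5% CO2, then lysed with SYBR Green buffer overnight at room temperature; parasite DNA fluorescence was normalized to artemisinin and DMSO controls.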
In general terms: Quantitative high-throughput screening tests each substance at several concentrations.

A further assay concerns CRL-7250. The assay can be described thus: Cytotoxic Profiling of Annotated Libraries Using Quantitative High-Throughput Screening (AID 1296008). For max response: % is set by controls: 0 for no effect and ±100 for the full control effect. The note with it: Five cell lines viability, CellTiter-Glo ATP luminescence, 48-72 h; max response: hits give low values. The method in brief:
(§2)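 Compounds were pin-transferred onto cells and incubated 48 or 72 hr at 37 degree Celsius, 95% humidity. CellTiter-Glo was added, plates sat 10 min at room temperature, then ATP-coupled luminescence was imaged as the viability read-out.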
On the technique in general: ATP-based viability assays read luminescence as a measure of living cells.

In assay [1] the test system is HaCat. The description is as above. The settings on record: Five cell lines viability, CellTiter-Glo ATP luminescence, 48-72 h; max response: hits give low values. The method in brief:
as §2

The test system of the next assay is KB-3-1. The assay is described as above. The note with it: Five cell lines viability, CellTiter-Glo ATP luminescence, 48-72 h; max response: hits give low values. The procedure, abridged:
as §2

Another assay relates to NIH3T3. The description is as above. The note with it: Five cell lines viability, CellTiter-Glo ATP luminescence, 48-72 h; max response: hits give low values. The method in brief:
as §2

In assay [2] the test system is HACAT. In words: qHTS assay to identify novel small-molecules to repurpose for Merkel cell carcinoma treatment (AID 1296009). The settings on record: MCC and control cell lines, CellTiter-Glo viability, 72 h. The method in brief:
(§3)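 Cells exposed to NPC (8-point) and MIPE (11-point) compound dilutions for 72 hr at 37 degree celsius; viability read by CellTiter-Glo luminescence, normalized to no-cell and DMSO in-plate controls.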

The next assay concerns HEK293T. Described as above. The settings on record: MCC and control cell lines, CellTiter-Glo viability, 72 h. The method in brief:
as §3

Another assay concerns MCC-13. The description is as above. The settings on record: MCC and control cell lines, CellTiter-Glo viability, 72 h; series mostly up to 46 µM. The method in brief:
as §3

The next assay concerns HEK293. In words: Cytotoxic Profiling of Annotated Libraries Using Quantitative High-Throughput Screening (AID 1296008). For max response: % is set by controls: 0 for no effect and ±100 for the full control effect. The note with it: Five cell lines viability, CellTiter-Glo ATP luminescence, 48-72 h; max response: hits give low values. The method in brief:
as §2

The next assay deals with W2. In words: qHTS profiling for inhibitors of Plasmodium falciparum proliferation (AID 504749). The note with it: P. falciparum in erythrocytes, SYBR Green DNA, 72 h; series mostly up to 28.7 µM. The procedure, abridged: as §1
Where [3] appears, read: at 44.8 µM (top of the series) unless noted.

Several values for one entry are separate records, joined by “and”; a condition that tells them apart may be missing. Equal values may be shown once. Results filed as inconclusive are left out. More than one record can exist for a structure, and the calls need not agree. Unmarked numbers belong to inactive results. Activity calls are given as the source filed them. Calls come from the whole dose curve; as a rule, active = well fitted inhibition curve with a large enough effect; inconclusive = small, poorly fitted or top-dose-only effect; inactive = flat fitted curve, though single readings scatter.
Note: nearly all actives have a fitted effect of over 60% in size.
Potency is the fitted concentration of half-maximal effect.

Take `COc1ccc(C(=O)CC(=O)c2ccc(C(C)(C)C)cc2)cc1`: the Potency entry in the assay with TAB165 and in the assay on MCC-13 was “inactive” throughout. Moreover, the max response in the assay on CRL-7250 was -14.9% and 1.38%; with HaCat [1] it was -14.4%; with KB-3-1, -7.03% and 3.76%; in the assay with NIH3T3, -3.73% and 2.63%. For the same molecule, the molecule was called inactive in the assay on HaCat [1], with HACAT [2] (setting [3]) and in the assay on HEK293T (setting [3]).

Turning to `CCCCS(=N)(=O)CCC(N)C(=O)O` (stereo not given), the max response in the assay with CRL-7250 is -8.66%; with HEK293 it was -11.7%; in the assay on KB-3-1 it was -5.13%; with NIH3T3, -0.0148%. Moreover, the result in the assay on HaCat [1] and in the assay on HACAT [2] (setting [3]) was inactive.

Take `O=c1oc2c(O)c(O)cc3c(=O)oc4c(O)c(O)cc1c4c23`: the Potency is 1.41 µM (active) in the assay on TAB165 and 1.9 µM (active) in the assay with W2. For the same molecule, the max response in the assay on CRL-7250 was -1.07%; with HaCat [1] it was 0.0618% and -16.9%; in the assay with KB-3-1, -24.2% and 0.262%; in the assay with NIH3T3, 2.17%. The result with HEK293, in the assay with HEK293T (at 17.4 µM (top of the series)) and with HEK293T (at 44.8 µM (top of the series)) was inactive. Besides, in the assay on MCC-13, the Potency entry is “inactive”.

Take `O=C(O)C1CCCN(CCC=C(c2ccccc2)c2ccccc2)C1` (stereo not given): the molecule was called inactive in the assay with CRL-7250. In addition, the max response in the assay with HEK293 is 3.73%; in the assay on HaCat [1], -1.89%; in the assay with KB-3-1 it was 5.05%; with NIH3T3, 3.07%. Further, the Potency entry in the assay on MCC-13 was “inactive”.

Consider `CC(C)C[C@H](NC(=O)[C@H](CCc1ccccc1)NC(=O)CN1CCOCC1)C(=O)N[C@@H](Cc1ccccc1)C(=O)N[C@@H](CC(C)C)C(=O)[C@@]1(C)CO1`, for which the Potency in the assay with CRL-7250 was 211 nM (active) and 209 nM (active); with HEK293 it was 37.6 nM (active) and 23.5 nM (active); in the assay with HaCat [1], 0.332 µM (active); with KB-3-1 it was 1.84 µM (active) and 132 nM (active); with NIH3T3 it was 299 nM (active) and 235 nM (active); in the assay with MCC-13, 84.1 nM (active) and 418 nM (active).

Regarding `NCCCC(O)(P(=O)(O)O)P(=O)(O)O`, the Potency result in the assay on TAB165, in the assay with W2 and with MCC-13 was “inactive” in each case. Moreover, the outcome in the assay with CRL-7250 and with NIH3T3 was inactive. The max response in the assay on HEK293 was -8.5% and -22.9%; in the assay on HaCat [1] it was -6.79%; with KB-3-1, 17.7% and -6.17%; in the assay on NIH3T3 it was 0.802%.

Take `COC(=O)Nc1nc2ccc(C(=O)c3ccccc3)cc2[nH]1`: the Potency entry with TAB165 is “inactive”. For the same molecule, the Potency was 5.9 µM (active) with CRL-7250; 623 nM (active) in the assay with KB-3-1; 18.8 µM (active) and 2.64 µM (active) in the assay with NIH3T3; 3.72 µM (active) in the assay with MCC-13. In the assay with HaCat [1], the max response is 4.64%. The outcome in the assay on HaCat [1] and with HACAT [2] (setting [3]) was inactive.

On to `CC(=O)Oc1ccccc1C(=O)Nc1ncc([N+](=O)[O-])s1`, for which the Potency entry in the assay on TAB165 and in the assay on MCC-13 was “inactive” each time. Moreover, the max response with HEK293 was -13.9%; with KB-3-1, -5.17% and -18.8%. For the same molecule, the result in the assay with HaCat [1], in the assay with NIH3T3, with HACAT [2] (at 44.8 µM (top of the series)) and with HACAT [2] (at 92 µM (top of the series)) was inactive.

For `Cc1ccc(S(=O)(=O)N[C@@H](Cc2ccccc2)C(=O)CCl)cc1`, the figures for the max response with CRL-7250 and in the assay with KB-3-1 were -1.25% and 6.1%, respectively. For the same molecule, the molecule was classed as inactive in the assay with HaCat [1], with NIH3T3 and in the assay with HACAT [2] (setting [3]). The Potency result in the assay on MCC-13 is “inactive”.

As to `Nc1[nH]c(=O)ncc1F`, the Potency result with TAB165 and in the assay on W2 was “inactive” in each case.

Take `CCN(CC)CC#CCOC(=O)C(O)(c1ccccc1)C1CCCCC1` (stereo not given): the molecule was called inactive in the assay with CRL-7250, in the assay on HaCat [1], in the assay with NIH3T3 and in the assay on HACAT [2] (setting [3]). The max response with KB-3-1 was 11.1% and 9.45%. Moreover, in the assay with MCC-13, the Potency entry was “inactive”.

On to `NC(=O)c1cccc(N)c1`, for which the values for the max response with CRL-7250 and in the assay on HaCat [1] were -10% and -6.72%, respectively. In addition, the molecule was classed as inactive in the assay on KB-3-1 and in the assay with NIH3T3. For the same molecule, the Potency result in the assay on MCC-13 is “inactive”.

Consider `CC(=O)[C@H]1CC[C@H]2[C@@H]3CCC4=CC(=O)CC[C@]4(C)[C@H]3CC[C@]12C`, for which the Potency with HEK293 is 16.6 µM (active). Besides, the max response in the assay on NIH3T3 is -0.969%. Besides, in the assay with MCC-13, the Potency result was “inactive”.

As to `CC(C)C1CCC(C(=O)N[C@H](Cc2ccccc2)C(=O)O)CC1` (stereo not given in full), the max response in the assay with CRL-7250 was -2.02% and -1.93%; with HaCat [1], -8.21% and -7.47%; with KB-3-1, 4.69% and 4.96%; in the assay on NIH3T3 it was 0.816% and -0.595%. Besides, the Potency result in the assay on MCC-13 was “inactive”.

For `CN1CCCC(n2nc(Cc3ccc(Cl)cc3)c3ccccc3c2=O)CC1` (stereo not given), in the assay on W2, the Potency was 6.01 µM (active). The max response in the assay with HaCat [1] is 3.73%; in the assay on KB-3-1, -6.94% and -2.19%; with NIH3T3 it was 5%. The call in the assay with HaCat [1] and in the assay on HACAT [2] (setting [3]) was inactive. The Potency result in the assay on MCC-13 is “inactive”.

Regarding `COc1ncnc(NS(=O)(=O)c2ccc(N)cc2)c1OC`, the Potency entry in the assay with TAB165, in the assay with W2 and in the assay on MCC-13 was “inactive” throughout. The Potency in the assay on HEK293 was 3.32 µM (active); in the assay on NIH3T3 it was 16.6 µM (active). Also, the call in the assay on HEK293, in the assay on HaCat [1], in the assay on HACAT [2] (setting [3]) and in the assay on HEK293T (setting [3]) was inactive. The max response with HaCat [1] is -20.7%; in the assay on KB-3-1, -15% and 8.7%; in the assay on NIH3T3 it was -17.7%.

In the case of `NC(=O)N1c2ccccc2CC(=O)c2ccccc21`, the Potency entry with TAB165, with W2 and with MCC-13 was “inactive” each time. For the same molecule, the max response in the assay with CRL-7250 is 1.16% and -4.89%; in the assay on KB-3-1, -10.3% and 3.64%. For the same molecule, the result in the assay with HaCat [1], in the assay with NIH3T3, in the assay with HACAT [2] (setting [3]) and with HEK293T (setting [3]) was inactive.

For the molecule `O[C@@H](CNC[C@H](O)[C@H]1CCc2cc(F)ccc2O1)[C@@H]1CCc2cc(F)ccc2O1`, in the assay on KB-3-1, the Potency was 20900 nM (active). The Potency entry in the assay on MCC-13 was “inactive”.

On to `COc1ccc2c(c1)c(CC(=O)OCC(=O)O)c(C)n2C(=O)c1ccc(Cl)cc1`, for which the max response was -1.43% and 4.64% in the assay with CRL-7250; -2.32% and -4.14% with HaCat [1]; -10.9% and 5.13% in the assay on KB-3-1; -11.9% and 4.26% in the assay on NIH3T3. The molecule was called inactive with HEK293T (setting [3]). The Potency result in the assay with MCC-13 was “inactive”.

(Values after PubChem BioAssay (NCATS).)
